Holding throughout (assay): Primary qHTS to identify gynecologic anti-cancer compounds using libraries of approved drugs and bioactive compounds (AID 1345084); also: nearly all actives have a fitted effect of over 55% in size
What all share (details): Gynecologic cancer cell panel viability, ATPlite luminescence, 48 h; series mostly up to 57.5 µM
For orientation: Quantitative high-throughput screening tests each substance at several concentrations.

One test relates to OV90. In short, it runs like this: (§1)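 Five-point cytotoxicity, 48 h drug exposure at 37 C, 5% CO2, on cells seeded 16 h beforehand. ATP content read by ATPlite luminescence.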
The subject of another test is PA-1. In short, it runs like this:
as §1

For a further test, the system named is SKOV3. In short, it runs like this: as §1
For a further test, the system named is Tov-21-G. The method in brief: as §1
A further test deals with Tov112D. In short, it runs like this: as §1

Records with an inconclusive call do not appear. Values without a mark were called inactive. Activity calls are given as the source filed them. Calls follow the shape of the dose curve; as a rule, active = well fitted cell-killing curve with a large enough effect; inconclusive = small, poorly fitted or top-dose-only effect, or effect the other way; inactive = flat fitted curve, though single readings scatter.
% is scaled to controls: 0 for no effect and ±100 for the full control effect; potency is read from the fitted curve at half-maximal effect.

With `CNC(=O)[C@@H](c1ccccc1)N1CCc2cc(OC)c(OC)cc2[C@@H]1CCc1ccc(C(F)(F)F)cc1`, the Potency entry in the test with OV90, with PA-1, with SKOV3, with Tov-21-G and with Tov112D was “inactive” throughout.
On to `CO[C@@H]1[C@H](O)CCC2(CO2)[C@H]1[C@@]1(C)O[C@@H]1CC=C(C)C` (stereo not given in full), for which the Potency entry with OV90, in the test on PA-1, in the test on SKOV3, with Tov-21-G and in the test with Tov112D was “inactive” each time.
For `C[C@@H]1C[C@H]2O[C@@]3(O[C@@H]2C(C)(C)O)C(O)[C@@]2(C)C4CCC5C(C)(C)[C@@H](O[C@H]6OC[C@H](O)[C@@H](O)[C@@H]6O)CC[C@@]56C[C@@]46CC[C@]2(C)C13` (stereo not given in full), the Potency entry in the test with OV90, in the test with PA-1, in the test with SKOV3, in the test on Tov-21-G and in the test with Tov112D was “inactive” each time.
For the compound `C=C1C(=O)OC2C3=C(C)C(=O)CC3C(C)CC(O)C12` (stereo not given), the Potency result in the test with OV90, with PA-1, in the test with SKOV3, in the test with Tov-21-G and with Tov112D was “inactive” each time.
Turning to `O=C(O)c1cc(N(Cc2ccc(C3CCCCC3)cc2)C(=O)c2ccc(Oc3ccccc3)cc2)ccc1O`, the Potency entry in the test with OV90, in the test on PA-1, with SKOV3, in the test with Tov-21-G and in the test on Tov112D was “inactive” throughout.
In the case of `CC1(C)CC[C@]23CO[C@@]4(CCC5[C@@]6(C)CC[C@H](O[C@@H]7OC[C@H](O[C@@H]8O[C@H](CO)[C@@H](O)[C@H](O)[C@H]8O[C@@H]8OC[C@@H](O)[C@H](O)[C@H]8O)[C@H](O)[C@H]7O)[C@@](C)(CO)C6CC[C@@]5(C)[C@]4(C)CC2=O)[C@@H]3C1` (stereo not given in full), the activity change, negative = cytotoxicity was -4.17% [at 11.6 µM] in the test on OV90; 10.3% [at 11.6 µM] in the test on PA-1; -7.83% [at 11.6 µM] in the test on SKOV3; -3.45% [at 11.6 µM] in the test on Tov-21-G; 1.26% [at 11.6 µM] in the test with Tov112D.
For `N#Cc1cccc(C(=O)Nc2cc(-c3ccccc3)nn2-c2ccccc2)c1`, the Potency entry in the test with OV90, in the test with PA-1, with SKOV3, in the test on Tov-21-G and with Tov112D was “inactive” in each case.
For `CCCc1cc(C)n(C)c(=O)c1CN(C)C(=O)c1cc(-c2ccc(N3CCN(C(C)C)CC3)nc2)cc2c1cnn2C(C)C`, the Potency entry in the test with OV90, in the test on PA-1, with SKOV3, in the test on Tov-21-G and with Tov112D was “inactive” each time.
Consider `C/C=C(/C)C(=O)OC1C=C2C3C(C)C(C)C(OC(=O)C(C)C(C)O)CC3(C)CCC2(C)C2(C)CC(OC(C)=O)C3C(C)(C)C(O)C(=O)CC3(C)C12` (stereo not given), for which the Potency entry with OV90, with PA-1, in the test on SKOV3, in the test with Tov-21-G and in the test on Tov112D was “inactive” in each case.
In the case of `Cc1ccc(F)cc1S(=O)(=O)N[C@@H]1CCN(Cc2ccc(OC(C)C)cc2)C1`, the Potency result in the test on OV90, with PA-1, in the test with SKOV3, in the test with Tov-21-G and in the test on Tov112D was “inactive” throughout.
On to `Clc1cccc(COc2cncc(N3CCNCC3)n2)c1`, for which the Potency entry in the test on OV90, in the test with PA-1, in the test with SKOV3, with Tov-21-G and with Tov112D was “inactive” each time.
As to `COc1cc(-c2nc(N[C@H](CO)Cc3ccccc3)ccc2C(=O)NCCOc2ccccc2)cc(OC)c1OC`, the Potency result in the test on OV90, in the test with PA-1, in the test with SKOV3, with Tov-21-G and in the test on Tov112D was “inactive” in each case.
Regarding `CC(=O)O[C@H]1CC[C@]2(C)[C@H]3CC[C@]4(C)Oc5oc(C)cc(=O)c5C[C@H]4[C@]3(C)CC[C@H]2C1(C)C`, the Potency entry in the test on OV90, in the test with PA-1, with SKOV3, with Tov-21-G and with Tov112D was “inactive” in each case.
For the compound `Cc1nc2c(C(F)(F)F)cccc2nc1-c1ccc(-c2cccc(S(C)(=O)=O)c2)cc1`, the Potency result in the test on OV90, in the test with PA-1, with SKOV3, with Tov-21-G and in the test on Tov112D was “inactive” throughout.
In the case of `O=C(/C=C/c1ccccc1O)O[C@@H]1O[C@H](CO)[C@@H](O)[C@H](O)[C@H]1O`, the Potency entry with OV90, with PA-1, in the test on SKOV3, in the test with Tov-21-G and in the test on Tov112D was “inactive” each time.
For the compound `CC(=O)OC1CC2(C)C(CCC(C)C23Cc2c(O)cc(CO)c(C=O)c2O3)C(C)(C)C1O` (stereo not given), the Potency result in the test on OV90, with PA-1, in the test on SKOV3, in the test with Tov-21-G and in the test on Tov112D was “inactive” in each case.
As to `CCCN(CCc1ccsc1)C1CCc2c(O)cccc2C1` (stereo not given), the Potency result with OV90, in the test with PA-1, in the test with SKOV3, with Tov-21-G and with Tov112D was “inactive” throughout.
Regarding `CC(C)CCNc1ncccc1C(=O)N1CCN(Cc2ccccc2)CC1`, the Potency entry in the test with OV90, in the test with PA-1, with SKOV3, in the test on Tov-21-G and in the test on Tov112D was “inactive” each time.
As to `C=C1C(=O)OC2C=C(C)CC/C=C(\CO)CC(O)C12` (stereo not given), the Potency entry in the test with OV90, in the test on PA-1, with SKOV3, in the test with Tov-21-G and in the test on Tov112D was “inactive” each time.
For the compound `CNCCN1CCC(c2cc(CN(C)C(=O)c3cccc(Oc4ccccc4)c3)ccn2)CC1`, the Potency entry with OV90, in the test on PA-1, in the test on SKOV3, with Tov-21-G and in the test on Tov112D was “inactive” throughout.
For `C#CCCCn1cc(-c2cccc3c2N[C@H](C)CC(=O)N3)cn1`, the Potency entry with OV90, in the test with SKOV3, in the test on Tov-21-G and in the test with Tov112D was “inactive” each time. For the same compound, in the test with PA-1, the Potency was 7.08 µM (active).
Turning to `CCOC(=O)N1c2ccc(C(F)(F)F)cc2C(N(Cc2cc(C(F)(F)F)cc(C(F)(F)F)c2)C(=O)OC)CC1CC` (stereo not given), the Potency entry in the test on OV90, in the test on PA-1, in the test on SKOV3, with Tov-21-G and in the test on Tov112D was “inactive” throughout.
Turning to `CCOC(=O)C1=Cc2ccc(C(F)(F)C(F)(F)F)cc2N=C(N)C1`, the Potency result in the test on OV90, in the test on PA-1, in the test on SKOV3, in the test on Tov-21-G and in the test on Tov112D was “inactive” each time.
Turning to `COc1ccc(NC(=O)C2C[C@H](C)CC[C@H]2C(C)C)cc1` (stereo not given in full), the Potency entry in the test on OV90, in the test with PA-1, in the test on SKOV3, in the test with Tov-21-G and with Tov112D was “inactive” in each case.
Turning to `C=C1/C(=C/C=C2\CCC[C@@]3(C)C2CCC3[C@H](C)/C=C/[C@@H](O)C2CC2)C[C@@H](O)C[C@@H]1O` (stereo not given in full), the Potency entry in the test on OV90, in the test with PA-1, in the test with SKOV3, in the test on Tov-21-G and in the test with Tov112D was “inactive” each time.

The values above are taken from PubChem BioAssay (NCATS).
